# Data: the supplement of paper PMC6555819
# What was measured:
# Assay in all cases: PBM binding z-score (relative to random genomic background probes); higher = stronger binding; sequences stand for … in GC…GCGATTGACAGCGTAGAATGAAGG
# [1] = test system: FXR:RXRa (NR concentration 270 nM, RXRa partner concentration 90 nM)
# Procedure, shortened: (§1)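 Binding buffer was PBS pH 7.4 with 2% milk, 0.02% Triton X-100, 1 mM DTT, 0.2 mg/mL BSA and 0.4 mg/ml salmon testes DNA. In it, ligand-free nuclear receptor dimers were incubated 1 h on custom Agilent 4×180K protein-binding microarrays carrying double-stranded probes. Antibodies against each partner (one per run) detected binding, and z-scores were calculated against random background probes after regression normalization of scanned fluorescence.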
# [2] = test system: LXRa:RXRa (NR concentration 270 nM, RXRa partner concentration 90 nM)
# Procedure, shortened: as §1
# [3] = test system: LXRa homodimer (NR concentration 270 nM)
# Procedure, shortened: as §1
# [4] = test system: LXRb:RXRa (NR concentration 270 nM, RXRa partner concentration 90 nM)
# Procedure, shortened: as §1
# [5] = test system: LXRb homodimer (NR concentration 270 nM)
# Procedure, shortened: as §1
# [6] = test system: PPARa:RXRa (NR concentration 270 nM, RXRa partner concentration 90 nM)
# Procedure, shortened: as §1
# [7] = test system: PPARg:RXRa (NR concentration 180 nM, RXRa partner concentration 90 nM)
# Procedure, shortened: as §1
# [8] = test system: PPARg:RXRa 270nM:90nM, anti-RXR (NR concentration 270 nM, RXRa partner concentration 90 nM)
# Procedure, shortened: as §1
# [9] = test system: PPARg:RXRa 30nM:10nM, anti-RXR (NR concentration 30 nM, RXRa partner concentration 10 nM)
# Procedure, shortened: as §1
# [10] = test system: PPARg:RXRa 90nM:30nM, anti-RXR (NR concentration 90 nM, RXRa partner concentration 30 nM)
# Procedure, shortened: as §1
# [11] = test system: PPARg:RXRa DBDmut IVT, anti-RXR (DBD mutation: RXRa K156A/R161A, NR concentration 270 nM, RXRa partner concentration 90 nM)
# Procedure, shortened: as §1
# [12] = test system: PPARg:RXRa IVT, anti-PPARg (NR concentration 270 nM, RXRa partner concentration 90 nM)
# Procedure, shortened: as §1
# [13] = test system: PPARg DBDmut:RXRa IVT, anti-PPARg (DBD mutation: PPARg1 K132A/R137A, NR concentration 270 nM, RXRa partner concentration 90 nM)
# Procedure, shortened: as §1
# [14] = test system: PPARg DBDmut IVT, anti-PPARg (DBD mutation: PPARg1 K132A/R137A, NR concentration 270 nM)
# Procedure, shortened: as §1
# [15] = test system: PPARg homodimer (NR concentration 180 nM)
# Procedure, shortened: as §1
# [16] = test system: PXR:RXRa (NR concentration 270 nM, RXRa partner concentration 90 nM)
# Procedure, shortened: as §1
# [17] = test system: PXR homodimer (NR concentration 270 nM)
# Procedure, shortened: as §1
# [18] = test system: RARa:RXR (NR concentration 270 nM, RXRa partner concentration 90 nM)
# Procedure, shortened: as §1
# [19] = test system: RARa homodimer (NR concentration 270 nM)
# Procedure, shortened: as §1
# [20] = test system: RARb:RXRa (NR concentration 270 nM, RXRa partner concentration 90 nM)
# Procedure, shortened: as §1
Sequence,PBM binding z-score [1],PBM binding z-score [2],PBM binding z-score [3],PBM binding z-score [4],PBM binding z-score [5],PBM binding z-score [6],PBM binding z-score [7],PBM binding z-score [8],PBM binding z-score [9],PBM binding z-score [10],PBM binding z-score [11],PBM binding z-score [12],PBM binding z-score [13],PBM binding z-score [14],PBM binding z-score [15],PBM binding z-score [16],PBM binding z-score [17],PBM binding z-score [18],PBM binding z-score [19],PBM binding z-score [20]
CAAACTCGGTCACCGGAAGGTCAAAGTCCGCATG,4.53,5.04,4.93,3.86,1.28,4.39,3.62,4.26,1.23,3.26,4.82,5.21,0.644,0.562,4.4,4.75,1.84,5.66,1.31,4.61
CCGACTAGGGCAAGGTTACCATAACGCACAGCCA,0.299,0.666,-0.117,0.701,-1.03,1.93,3.55,3.99,1.61,3.28,4.54,4.32,-0.62,-0.559,1.27,0.169,-0.069,0.801,0.218,1.91
ACTAGTTGGTCAGCTGAGGGCACACACAATTCGG,0.819,0.0659,0.172,0.183,-0.0227,0.606,0.887,0.572,0.27,0.385,0.794,1.19,-0.0581,0.654,0.538,2.26,0.211,1.13,-0.0752,1.73
ACTATTACTTGACTTAGGGCAACCGATACGACGC,0.391,0.445,1.02,0.691,1.56,0.231,1.19,0.283,0.727,0.716,0.692,0.81,1.57,1.96,1.24,0.284,0.533,0.623,1.42,0.876
CGAACGAGCGCATGAGTTGATAGCAAATGCCGAT,-0.525,-0.575,-0.486,-0.865,-1.12,-1.7,0.405,-0.647,-0.312,-0.44,-0.785,-0.827,-0.939,-1.33,-2.16,-0.509,-0.275,-0.304,-0.678,-1.03
ACTAGCAGGCCAAGGGTCACTCATGATTAGTCCG,2.27,2.25,0.295,2.52,-0.498,4.38,7.52,7.48,6.27,7.65,1.25,3.63,0.294,-0.197,2.62,3,-0.0152,4.04,0.642,3.41
AGAATGAGGTGAAGATCAGGGAAACAGAATACAT,0.903,0.457,-0.113,0.85,-0.114,2.91,2.33,2.21,0.859,1.5,4.13,4.03,1.46,0.73,0.633,0.242,0.183,0.786,0.494,1.32
CGAACGAGGGCATGAGTTGATTGCAAATGCCGAT,0.319,0.271,-0.529,-0.0625,-0.873,1.14,1.26,1.58,0.205,1.08,2.89,1.87,-0.365,-0.273,0.304,0.676,0.4,0.51,-0.117,1.96
CCTTACGGGTCAAGGTTAGAGCACGGGTGGTACG,5.52,3.41,-0.175,2.64,-0.214,4.92,4.33,4.83,1.86,3.37,1.69,3.34,0.826,0.266,2.42,3.08,-0.133,3.92,0.744,4.13
CAAACTAGGTCACCGGAAGGTTAAAGTCCGCATG,5.17,4.53,1.89,3.61,0.743,5.67,9.32,7.58,5.78,7.27,8.22,9.06,2.44,1.44,3.7,3.98,0.858,5.18,0.971,4.78
